# Measurements taken from PubChem BioAssay AID2685 (National Center for Advancing Translational Sciences (NCATS), 2010).
# Among all 320,000 compounds or so, about 2,100 (0.66%) were called active. Another 53% or so got no clear call; they are omitted. Calls follow the shape of the dose curve; as a rule, active = well fitted inhibition curve with a large enough effect in the signal ratio, with a control signal flat (not every such curve was filed as active); inconclusive = small, poorly fitted or top-dose-only effect, or effect the other way, or a change in a side signal; inactive = flat fitted curve, though single readings scatter; the % refers to the signal ratio. The sample as a whole holds a higher share of actives than the screen did.
# Experiment: qHTS Assay for Lipid Storage Modulators in Drosophila S3 Cells;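 as to cell number change: cells counted by Cell Tracker Red CMTPX staining in the red channel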
# Settings: BODIPY lipid droplet fluorescence, 18-24 h, cells fed with added oleic acid; cell number change: measured here: cell count max response; series mostly up to 46.1 µM
# Description: NIH Molecular Libraries Probe Production Centers Network [MLPCN] NIH Chemical Genomics Center [NCGC] MLPCN Grant: 1 R03 MH085686-01 Assay Submitter (PI): Beller, Mathias; Max-Planck-Institut fur Biophysikalische Chemie NCGC Assay Overview: Storing lipids as a reservoir for energy or the anabolism of elementary metabolites is a common feature of probably all cells and is conserved from bacteria to humans. The universal cellular lipid storage organelle is the so-called lipid storage droplet (LD). Although ubiquitous, LDs share a simple structure composed of a hydrophobic core that harbors the storage lipids, which is shielded by a droplet-specific phospholipid monolayer to which proteins are attached. The current model of LD biogenesis involves an incorporation of the lipid core into the membrane leaflets of the endoplasmic reticulum (ER) followed by a subsequent budding-like maturation of a LD, which ultimately pinches off. Once released, LD volume can increase by localized lipogenesis or fusion of existing droplet. Storage lipids are re-mobilized enzymatically by lipase activity. Lipase regulation in the adipocyte is heavily studied and involves multiple components including catecholamine signaling, the LD-associated proteins Perilipin and comparative gene identification (CGI-58) and at least two lipases named hormone sensitive lipase (HSL) and adipocyte triglyceride lipase (ATGL). LD regulation outside of the adipocyte is poorly understood and only few components are known. However, there is an urgent need to learn more about ectopic fat depots as mislocalized storage of lipids, for example in the liver or muscle, is an eminent health problem associated with insulin resistance or the metabolic syndrome. We developed a laser-scanning cytometer assay to enable 1,536-well screening and combined the results of the small molecules screen with an RNAi database based on lipid storage.
# Triacsin C (Sigma-Aldrich T-4540), an inhibitor of long-chain fatty acyl CoA synthetase that blocks synthesis of triglycerides, was used as a positive control for lipid under-storage. A total of 23 nL of compound solution of different concentrations were transferred to the assay plates using a Kalypsys pin tool equipped with a 1,536-pin array containing 10-nL slotted pins (FP1S10, 0.457-mm diameter, 50.8 mm long; V&P Scientific). One microliter of oleic acid (400 uM) was added, and the plate was lidded with stainless steel rubber gasket lined lids containing pinholes. […] Fluorescence was detected by excitation of the fluorophores with a 488-nm laser on an Acumen Explorer (TTP Lab Tech). The total intensity in channel 2 (500-530 nm) reflected lipid droplet accumulation. Cells were detected using channel 3 (575-640 nm) with 5-um width and 100-um depth filters. The ratio of the number of objects in PMT channel 2 over the number of objects in PMT channel 3 was also calculated. Percent activity was computed relative to an internal control (100% inhibited lipid droplet deposition due to the presence of 20 uM Triacsin C), which was added to 32 wells/plate.
# Potency is read from the fitted curve at half-maximal effect.
Structure (SMILES),Potency,cell number change,outcome
CCC(C)N1C(=O)S/C(=C/c2ccc(N3CCOCC3)cc2C)C1=O (centres undefined),inactive,12.1%,
O=C(CSc1ccc(C(F)(F)F)cc1[N+](=O)[O-])N1CCOCC1,inactive,-7.3%,
CC(=O)c1c(C)[nH]c(C(=O)COC(=O)CN(C)S(=O)(=O)c2ccc(Cl)cc2)c1C,5.8 µM (active),,
CC(=O)C(=Nc1ccccc1Cl)NNc1ccc(Cl)cc1,23.1 µM (active),-39.5%,
COc1ccc(C(=O)NNC(=O)COc2ccc(Cl)cc2)c(OC)c1,inactive,4.95%,
NNC(=O)COc1ccc2oc3c(c2c1)CCCC3,inactive,10.5%,
N#Cc1cccc(NC(=O)COc2ccc(-n3ccnc3)cc2)c1,inactive,-13.2%,
O=C(NCCO)c1cc2c([nH]c3ccccc32)c(-c2ccccc2)n1,inactive,-12.4%,
Cc1cccc(-c2ccc3ncnc(N(C)Cc4ccco4)c3c2)c1,inactive,-20.6%,
COc1ccccc1NC(=O)N1CCCC(CNC(=O)c2ccccc2Cl)C1 (centres undefined),inactive,21.5%,
Clc1ccc(-n2ncc3c(NCc4cccnc4)ncnc32)cc1Cl,13 µM (active),-22.6%,
O=C(Nc1ccc2ccccc2c1)c1ccc(Cl)cc1Cl,inactive,-1.02%,
O=C(/C=C/c1ccc([N+](=O)[O-])cc1)c1ccco1,inactive,-5.18%,
CC(=O)c1ccccc1C(=O)N1CCCC(CNC(=O)c2ccccc2Cl)C1 (centres undefined),inactive,,
O=C(NC(Cc1ccccc1)C(=O)O)/C(=C\c1ccccc1)NC(=O)c1ccco1 (centres undefined),inactive,-6.67%,
CC1=C(C)CC(C(=O)NCCc2ccccc2)C(C(=O)O)C1 (centres undefined),6.51 µM (active),,
COC(=O)[C@@H](NC(=O)Nc1cccc(OC)c1)C(C)C,inactive,-18%,
Cn1c(=O)c2c(O)c(Cc3ccccc3)c(=O)[nH]c2n(C)c1=O,inactive,,
COCCNS(=O)(=O)c1ccc(-c2ccc(Cl)cc2)cc1,inactive,8.47%,
CCc1cc(=O)oc2c(C)c(OCC(=O)N3CCC(C(=O)O)CC3)ccc12,inactive,-9.69%,
CCC(c1nnnn1Cc1ccco1)N1CCC(C(N)=O)CC1 (centres undefined),5.8 µM (active),-7.68%,
CN1CCN(S(=O)(=O)c2ccc(NC(=O)c3ccc(Br)s3)cc2)CC1,inactive,-9.91%,
Cc1ccc(NC(=O)C2(N(C(=O)Cn3nnnc3N)c3ccc(C)cc3)CCCCC2)cc1,inactive,-7.84%,

Structure (SMILES),Potency,cell number change,outcome
COc1ccc(NS(=O)(=O)c2cc(NC(=O)Cc3c(F)cccc3Cl)ccc2OC)cc1,inactive,-6.83%,
CC1(C)CC(N2CCN(C(c3ccccc3)c3ccccc3)CC2)=CC(=[N+]2CCCCC2)C1,2.06 µM (active),-24.2%,
Cc1c(C(=O)N(Cc2ccccc2)C2CCS(=O)(=O)C2)oc2ccccc12 (centres undefined),inactive,19%,
Cc1cc(-n2c(C)cc(C(=O)COc3ccc4ccc(=O)oc4c3)c2C)no1,inactive,-3.86%,
Cc1nc2ccccn2c1C(=O)NNC(=O)Nc1ccccc1,inactive,,
CCOC(=O)C(=NCCCN(C)C)NNc1ccc(Br)cc1,inactive,23.2%,
CCCC(=O)Nc1ccc(C(=O)N/N=C/c2ccc([N+](=O)[O-])o2)cc1,14.6 µM (active),-15.2%,
O=C(COC(=O)Cc1ccccc1F)Nc1cc(S(=O)(=O)N2CCOCC2)ccc1N1CCCC1,inactive,0.15%,
O=C(CNc1cccc2ccccc12)N/N=C/c1ccc([N+](=O)[O-])cc1,inactive,-4.75%,
CC1=NN(C(N)=S)C(=O)C1N=Nc1ccccc1C (centres undefined),inactive,2.36%,
CCOc1ccccc1C(=O)N/N=C/c1coc2ccc(C)cc2c1=O,10.3 µM (active),-20.2%,
COCCn1c(SCC(=O)Nc2cc(C)cc(C)c2)nc2ccccc2c1=O,2.06 µM (active),-20.8%,
CCCNC(=O)Cn1c(=O)n(CC(=O)N2CCCCC2)c(=O)c2sccc21,inactive,-0.943%,
COc1ccccc1/C=C/C(C)=O,inactive,3.8%,
Cc1cc(S(=O)(=O)NCc2cccnc2)ccc1-n1cnnn1,inactive,2.93%,
COc1ccc(NC(=O)COC(=O)[C@@H]2CCCN2C(=O)c2cccs2)c(OC)c1,inactive,-0.232%,
O=C(NCCO)C(=O)NCC1OCCCN1S(=O)(=O)c1cc(F)ccc1F (centres undefined),inactive,0.587%,
CCSc1nnc(NC(=O)CSc2nnc(-c3c[nH]c4ccccc34)n2C)s1,2.06 µM (active),-1.84%,
O=C(Nc1ccc(N2CCOCC2)cc1)C1CC1,inactive,20.3%,
CCOC(=O)c1ccc(NS(=O)(=O)c2c(C)[nH]c(C)c2C(=O)N2CCCCC2)cc1,inactive,,
NC(=O)c1ccc(Oc2ccc(-c3nnco3)cc2)c([N+](=O)[O-])c1,inactive,16.7%,
CC(NC(=O)c1ccco1)c1nc(-c2ccc(C(C)(C)C)cc2)no1 (centres undefined),inactive,-0.87%,
COc1cccc(C2CC(C(F)(F)F)n3ncc(C(=O)O)c3N2)c1 (centres undefined),inactive,-3.05%,

Structure (SMILES),Potency,cell number change,outcome
O=C(Cc1ccccc1)NN1C(=O)C2C3C=CC([C@@H]2C1=O)C31CC1 (some centres undefined),inactive,-3.77%,
CC(=O)Nc1ccc(NC(=O)CSc2nnc(C3CC3)n2C)cc1,inactive,-6.84%,
Cc1ccccc1-c1nnc(SCC(=O)N2CCCC2)o1,inactive,9.17%,
CCc1ccc(N2CC(C(=O)NC3CCCCC3C)CC2=O)cc1 (centres undefined),inactive,-4.76%,
O=C(Nc1cccc(C(=O)O)c1)/C(=C\c1ccco1)NC(=O)c1ccccc1,inactive,13%,
Cc1csc(NC(=O)CSc2ncnc3ccccc23)n1,inactive,-0.862%,
CCc1ccc(NC(=O)CN2C(=O)CC(C)S(=O)(=O)c3ccccc32)cc1 (centres undefined),20.6 µM (active),4.2%,
COc1ccc(CNC(=O)CC2(CC(=O)O)CCCCC2)cc1,inactive,-16.2%,
Cn1cc(/C=C/C(=O)N2CCCC(C(=O)c3cccc4ccccc34)C2)cn1 (centres undefined),inactive,8.66%,
O=C(CN1C(=O)c2cccnc2Oc2ccc(Cl)cc21)NCCc1ccccc1,inactive,10.9%,
O=C1c2ccccc2C(=O)N1Cc1ccccc1F,29.1 µM (active),22.2%,
O=C(CN(C(=O)CCC(=O)Nc1nccs1)c1ccc2c(c1)OCO2)NCC1CCCO1 (centres undefined),inactive,2.62%,
COc1ccc(Nc2nnc(-c3ccc(O)cc3)c3ccccc23)cc1,inactive,,
COc1ccc(CNS(=O)(=O)c2c(C(=O)N3CCCCC3)c(C)n(C)c2C)cc1,inactive,-6.92%,
CC(C)(C)c1cc(C(=O)CCN2CCOCC2)cc(C(C)(C)C)c1O,29.1 µM (active),-17.7%,
COc1ccccc1N(CC(=O)Nc1ccc(Cc2ccncc2)cc1)S(=O)(=O)c1ccccc1,7.31 µM (active),27.6%,
CCN1CCN(CC(=O)Nc2ccc(N(C)C)cc2)CC1,inactive,14.8%,
Cc1cc(Cl)c2oc(C(=O)N3CCN(C4CCS(=O)(=O)C4)CC3)c(C)c2c1 (centres undefined),inactive,16.7%,
O=C(CN1C(=O)/C(=C/c2ccco2)SC1=S)Nc1ccc(C(=O)O)c(O)c1,20.6 µM (active),25.4%,
COCCn1c(SCC(=O)NC(C)c2ccc(F)cc2)nc2ccccc21 (centres undefined),inactive,25.2%,
O=C(Nc1nc(-c2ccccn2)cs1)c1ccco1,inactive,-10.5%,
O=C(C1=C(O)C(=O)N(Cc2ccco2)C1c1cccc(Cl)c1)c1ccco1 (centres undefined),inactive,15%,
O=C(c1ccccc1Cl)N1CCSCC1,inactive,2.74%,

Structure (SMILES),Potency,cell number change,outcome
CCOC(=O)COc1ccc(S(=O)(=O)Nc2ccc(C)cc2)cc1,inactive,11.3%,
c1ccc(-c2cncnc2)cc1,inactive,-19.5%,
COc1ccc(OC2C(=O)N(Cc3ccc(F)cc3)C2c2ccc(OC)c(OC)c2)cc1 (centres undefined),inactive,,
O=C(CSC1=NS(=O)(=O)c2cc(F)ccc2N1)Nc1ccccc1F,,,inactive [at 0.0737 µM]
CCCCC(=O)Nc1ccc(NC(=O)c2cnccn2)cn1,inactive,3.06%,
CCOc1ccccc1OCCCC(=O)N1CCN(S(=O)(=O)c2ccc(C)cc2)CC1,inactive,-13.5%,
Cn1c(/C=C/c2ccc(Br)cc2)c([N+](=O)[O-])c(=O)n(C)c1=O,2.91 µM (active),-1.8%,
O=C(COc1ccccc1)Nc1ccc(N2CCN(C(=O)c3ccco3)CC2)cc1,inactive,11.5%,
COc1ccc(CNC(=O)COC(=O)c2cc3ccccc3o2)cc1,inactive,,
CCCCc1ccc(NC(=O)CSc2nc(=O)n(CCN3CCOCC3)c3c2CCC3)cc1,inactive,7.1%,
CC1CCN(S(=O)(=O)c2ccc3ccccc3c2)CC1,3.26 µM (active),5.85%,
O=C(NC(NC(=S)Nc1ccc(Cl)cc1Cl)C(Cl)(Cl)Cl)c1cccc([N+](=O)[O-])c1 (centres undefined),inactive,12.3%,
Cc1cc(C)nc(N2CCCC(C(=O)NC3CC3)C2)n1 (centres undefined),inactive,0.42%,
COc1ccccc1CNS(=O)(=O)c1c(C)[nH]c(C)c1C(=O)N1CCCCC1,18.4 µM (active),-19.3%,
CCOC(=O)N1CCN(CC(O)COc2ccccc2C(C)CC)CC1 (centres undefined),3.66 µM (active),1.1%,
CC(C)(C)C#CCn1c(/C=[N+](\[O-])C2CCCCC2)nc2ccccc21,inactive,-20.4%,
COc1cccc(NC(=O)c2ccc(CN3CCc4ccccc4C3)cc2)c1,inactive,26.4%,
O=C1NCCn2ccc(=O)cc21,inactive,4.17%,
Nc1c(/C=C2/C=CC(=O)C(O)=C2)c(=O)nc2sc(CC(=O)N3CCCCC3)nn12,inactive,-19.8%,
CCOC(=O)N1CCN(C(=O)c2ccc3nc(N4CCCCC4)sc3c2)CC1,inactive,-1.93%,
CNC(=O)C(=O)Nc1nc(C23CC4CC(CC(C4)C2)C3)cs1,inactive,,
